# Results from PubChem BioAssay AID504714 (Sanford-Burnham Center for Chemical Genomics, 2011).
# The whole screen tested about 1,000 compounds, of which fewer than 10 were called active. The rule behind the calls is not given here. These entries were drawn from the full list.
# Assay: E. coli UDG inhibitors, confirmation, counter-screen for APOBEC3A inhibitor project, biochemical, single concentration, fluorescence, FAM/TAMRA oligo (AID 504714)
# Conditions: UDG counterscreen, FAM/TAMRA uracil oligo fluorescence; at 20 µM; hits give high values
row,SMILES,inhibition
1,CCCN1C2=C(C(=O)CCC2)C(c2ccc(O)c(Br)c2)C2=C1CCCC2=O,0.9% (inactive)
2,COc1ccc(CNc2nnnn2C)cc1,-2.73% (inactive)
3,CCN1C(=NCC(C)C)N[C@@H](CCc2ccccc2)[C@H](C(=O)NCC(C)C)[C@H]1C,-1.61% (inactive)
4,COC(=O)C[n+]1cccc2ccccc21,-1.97% (inactive)
5,N#Cc1ccsc1NC(=O)CN1CCN(S(=O)(=O)c2cc(Cl)ccc2Cl)CC1,-0.63% (inactive)
6,COc1ccc(Br)cc1CN(C)C(=O)C1CC(=O)N(C2CCCC2)C1 (centres undefined),1.84% (inactive)
7,COCCCn1c(Cc2csc(Nc3cccc(Cl)c3)n2)nnc1SCC(=O)OC1CCCCC1,5.59% (inactive)
8,COc1ccc(CCNC(=O)COC(=O)/C=C/c2cccs2)cc1OC,-1.3% (inactive)
9,COc1ccccc1CCNC(=O)C1CCN(C(=O)/C=C/c2ccccc2)CC1,2% (inactive)
10,CCCCNC(=O)CSc1nc2ccc(NC(=O)CSc3nnc(N)s3)cc2s1,-1.96% (inactive)
11,CC(C)CCOc1ccc(C(=O)C[N+]2(C)CCOCC2)cc1,1.5% (inactive)
12,O=C(c1ccc(CS(=O)(=O)c2ccccc2)o1)N1CCN(c2ccccc2)CC1,-1.02% (inactive)
13,COC(=O)C1=C(C)N(Cc2ccccc2)C(=NCCCOC(C)C)N[C@H]1c1ccccc1,-3.67% (inactive)
14,CC1(C)CC(N2CCN(C(c3ccccc3)c3ccccc3)CC2)=CC(=[N+]2CCCCC2)C1,-2.53% (inactive)
15,S=C(Nc1cccnc1)Nc1ccccn1,-1.6% (inactive)
16,CC1(C)Oc2ccc3ccc(=O)oc3c2/C(=C/NCCO)C1=O,-2.48% (inactive)
17,NS(=O)(=O)c1cc(C(=O)OCC(=O)NNC(=O)c2ccccc2)ccc1Cl,5.01% (inactive)
18,O=C1c2oc3ccccc3c(=O)c2C(c2cccc(O)c2)N1c1ccccn1 (centres undefined),3.41% (inactive)
19,CSc1nnc(SCc2nc3sc(C(=O)O)c(C)c3c(=O)[nH]2)s1,-3.34% (inactive)
20,CCn1c(SCC(=O)Nc2cccc(F)c2)nnc1-c1cc2cc(Br)ccc2o1,6.96% (inactive)
21,CCOC(=O)c1ccc(NC(=O)CSc2ncccn2)cc1,1.35% (inactive)
22,Cc1ccc(CCCOC(=O)C[N+]2(C)CCCCC2)cc1,0.55% (inactive)
23,C[N+](C)(CCCCCC[N+](C)(C)CCCN1C(=O)c2cccc3cccc(c23)C1=O)CCCN1C(=O)c2cccc3cccc(c23)C1=O,1.2% (inactive)
24,CC(Oc1ccc(F)cc1)C(=O)Nc1cc(S(=O)(=O)N2CCOCC2)ccc1N1CCN(C)CC1 (centres undefined),-3.61% (inactive)
25,C=CC1=C(C(=O)O)N2C(=O)[C@@H](NC(=O)/C(=N/OCC(=O)O)c3csc(N)n3)[C@H]2SC1,-3.4% (inactive)
26,O=C(COC(=O)c1cnc(Cl)c(Cl)c1)NCc1ccco1,0.62% (inactive)
27,Cc1ccc(C(=O)N/N=C\c2cc(Br)c(Br)o2)cn1,2.94% (inactive)

row,SMILES,inhibition
1,CC(C)c1ccc(/C=C2\NC(=O)NC2=O)cc1,-1.04% (inactive)
2,CC[n+]1cc(C)ccc1/C=C/c1ccc(N(C)C)cc1,-2.09% (inactive)
3,CS(=O)(=O)c1ccc2c(c1)SC1=NC(=O)/C(=C/c3ccco3)C(=N)N12,1.37% (inactive)
4,CC(=O)Nc1ccc(NC(=O)C2CCCN(S(=O)(=O)c3ccc(Cl)cc3)C2)cc1 (centres undefined),7.05% (inactive)
5,CCNC(=O)COC(=O)CCNC(=O)c1cccc(C)c1,-0.25% (inactive)
6,CC(=O)Nc1ccc(Nc2cc(C)nc(Nc3ccc(NC(C)=O)cc3)n2)cc1,4.81% (inactive)
7,CCCCCCCC[n+]1cccc(C(=O)N2c3c(nc(N)[nH]c3=O)NC(C)C2C)c1 (centres undefined),-1.86% (inactive)
8,C[n+]1ccc(C(=O)NCc2ccccc2)cc1,-2.62% (inactive)
9,CCN1C(=NCCc2cccnc2)N[C@@H](c2ccccc2)[C@H](C(=O)OC)[C@H]1C,-0.96% (inactive)
10,O=C(Nc1cccc(-c2nc3ccccc3[nH]2)c1)c1ccc(C(=O)Nc2cccc(-c3nc4ccccc4[nH]3)c2)cc1,-1.03% (inactive)
11,CC(/C=C/c1ccccc1)=N\NC(=O)C1CC1(C)c1ccccc1 (centres undefined),1.23% (inactive)
12,Cc1cc2c(cc1C)[n+](C)cn2CC(O)COCC1CC=CCC1 (centres undefined),4.84% (inactive)
13,Cc1csc(SCC(=O)Nc2sccc2C#N)n1,-2.94% (inactive)
14,COc1ccc(C)cc1NC(=O)CCCN1C(=O)NC(C)(C)C1=O,2.69% (inactive)
15,CCN(CC)CCCNC(=O)CCn1nc(-c2ccc(Cl)cc2)ccc1=O,-0.02% (inactive)
16,N#Cc1ncc(C(F)(F)F)cc1Oc1cccnc1,-2.52% (inactive)
17,C[N+]1(CCNC(=O)/C=N/O)CCCCC1,2.37% (inactive)
18,CSc1nnc(-c2ccncc2)n1CCCN1CCCC1=O,2.58% (inactive)
19,C[N+]1(CC(O)COc2ccccc2)CCN(C(=O)c2ccc([N+](=O)[O-])cc2)CC1 (centres undefined),-0.77% (inactive)
20,CCCc1nc(-c2cc3cc(C)ccc3[nH]c2=O)no1,-1.41% (inactive)
21,CCN1C(=NCc2ccc(OC)cc2)N[C@@H](CCc2ccccc2)[C@H](C(=O)NCc2ccc(OC)cc2)[C@H]1C,2.26% (inactive)
22,CCS(=O)(=O)c1ccc(-c2cccc(NC(=O)c3ccc(Br)o3)c2)nn1,-1.58% (inactive)
23,COc1ccc(Cc2nnc(NC(=O)c3ccc(OC)cc3OC)s2)cc1,2.26% (inactive)
24,Cc1nnc(N/N=C/c2ccccn2)[nH]c1=O,3.44% (inactive)
25,COc1ccccc1-c1noc(CSc2nc(C)cc(=O)[nH]2)n1,-1.99% (inactive)
26,N#Cc1ccccc1CN1C(=O)S/C(=C/c2cccn2-c2cccc(C(=O)O)c2)C1=O,-1.19% (inactive)
27,CC[n+]1c(C)n(-c2ccccc2)c2ccc(NC(C)=O)cc21,-1.23% (inactive)
